Inconclusive results are not listed. Active and inactive are the calls of the source. The call rests on the fitted dose curve; in most records, active means well fitted inhibition curve with a large enough effect; inconclusive means small, poorly fitted or top-dose-only effect; inactive means flat fitted curve, though single readings scatter.
How the values were obtained:
Assay in all cases: qHTS profiling for inhibitors of Plasmodium falciparum proliferation (AID 504749); further: nearly all actives have a fitted effect of over 60% in size
Settings in all cases: P. falciparum in erythrocytes, SYBR Green DNA, 72 h; series mostly up to 28.7 µM
3D7 = tested on: 3D7
How it was run: (§1)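 SYBR Green fluorescence of parasite DNA, read after lysis and overnight dark incubation, measured growth over 72 h in erythrocyte culture at 0.3% parasitemia and 2.5% hematocrit. Data normalised to DMSO and 0.29 uM artemisinin, with plate-drift correction.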

7G8 = tested on: 7G8
How it was run: as §1

AA1029 = tested on: AA1029
How it was run: as §1

C2A = tested on: C2A
How it was run: as §1

CP185 = tested on: CP185
How it was run: as §1

CP191 = tested on: CP191
How it was run: as §1

CP217 = tested on: CP217
How it was run: as §1

CP237 = tested on: CP237
How it was run: as §1

CP250 = tested on: CP250
How it was run: as §1

CP252 = tested on: CP252
How it was run: as §1

CP256 = tested on: CP256
How it was run: as §1

DFO2036 = tested on: DFO2036
How it was run: as §1

Dd2 = tested on: Dd2
How it was run: as §1

ECU = tested on: ECU
How it was run: as §1

FAB9 = tested on: FAB9
How it was run: as §1

P94_40 = tested on: P94_40
How it was run: as §1

PC15 = tested on: PC15
How it was run: as §1

SC27B = tested on: SC27B
How it was run: as §1

TAB109 = tested on: TAB109
How it was run: as §1

TAB165 = tested on: TAB165
How it was run: as §1

Measured: Potency

CC(C)CN(C[C@@H](OP(=O)(O)O)[C@H](Cc1ccccc1)NC(=O)O[C@@H]1CCOC1)S(=O)(=O)c1ccc(N)cc1
inactive: all assays above

O=C(O)c1cc(O)c2c(c1)[C@H]([C@H]1c3cc(C(=O)O)cc(O)c3C(=O)c3c(O[C@@H]4OC(CO)C(O)C(O)C4O)cccc31)c1cccc(O[C@@H]3OC(CO)C(O)C(O)C3O)c1C2=O (stereo not given in full)
inactive: all assays above

Reference: PubChem BioAssay (NCATS)
